From PubChem BioAssay (Tox21)
Results filed as inconclusive are left out. Activity calls are given as the source filed them. Calls follow the shape of the dose curve; as a rule, active = well fitted cell-killing curve with a large enough effect in the repeat runs; inconclusive = weak or mixed curves, or effect the other way; inactive = flat fitted curve, though single readings scatter.

assay: qHTS RealTime-Glo MT Cell Viability Assay in HepG2 cells - 40 hour (AID 1224870); settings: RealTime-Glo luminescence; series mostly up to 76.8 µM; activity change, negative = cytotoxic: at the top concentration; also: nearly all actives have a fitted effect of over 50% in size
Text: National Center for Advancing Translational Sciences [NCATS]
NIH Chemical Genomics Center [NCGC]
U.S. Environmental Protection Agency [EPA]
National Institutes of Environmental Health Sciences [NIEHS]
National Toxicology Program [NTP]
U.S. Food and Drug Administration [FDA]
Measure of cell viability is critical in the cell-base assay. Analysis of cell viability is necessary for the characterization of cell responses to cytotoxic drugs and environmental stress. A RealTime-Glo MT Cell Viability Assay to monitor cell viability in real time of continues cell culture during 40 hours of compound treatment was used to screen Tox21 10K library compounds in HepG2 cells. The RealTime-Glo MT Cell Viability Assay is a nonlytic, homogeneous, bioluminescent method to measure cell viability in real time using a simple, plate-based method. The assay involves adding NanoLuc luciferase and a cell-permeant prosubstrate to cells in culture. Viable cells reduce the proprietary prosubstrate to generate a substrate for NanoLuc luciferase. This substrate diffuses from cells into the surrounding culture medium, where it is rapidly used by the NanoLuc Enzyme to produce a luminescent signal. The signal correlates with the number of viable cells, making the assay well suited for cytotoxicity studies.
Tox21 Assay Protocol Summary:
The mixture of HepG2 cell suspension and reagents were dispensed at 600cells/6 ul/well in 1536-well tissue culture treated black solid bottom plates using a Multidrop dispenser. After the assay plates were incubated at a 37 C/5% CO2 incubator for 5 hours, 23 nL of compounds dissolved in DMSO, positive and negative controls was transferred to the assay plate by a pintool work station. The plates were incubated at 37 C for 40 hours. The luminescence intensity were measured at 0h, 8h, 16h, 24h, 32h and 40h time points using ViewLux plate reader during compound treatment.
% is scaled to controls: 0 for no effect and ±100 for the full control effect.

SMILES	activity change, negative = cytotoxic
CC(C)(C)N(CCO)CCO	-1.8% (inactive)
COC(=O)c1ccc(C(=O)OC)c(C(=O)OC)c1	-0.928% (inactive)
CCC(C(=O)NC(N)=O)c1ccccc1 (stereo not given)	2.09% (inactive)
CCCOc1ccccc1-c1nc2n[nH]nc2c(=O)[nH]1	0.29% [at 35.3 µM] (inactive)
O=C(O)Cc1cc(I)c(Oc2cc(I)c(O)c(I)c2)c(I)c1	-10.2% [at 35.3 µM] (inactive)
NCCNC(=O)c1ccc(Cl)cn1	1.38% [at 35.3 µM] (inactive)
Nc1cc(C(Cl)=C(Cl)Cl)c(S(N)(=O)=O)cc1S(N)(=O)=O	0.572% [at 35.3 µM] (inactive)
CCC(C)(C)C1CCC(OC)CC1 (stereo not given)	-1.91% (inactive)
CC(C)N1C(=O)c2ccccc2C1=O	1.63% (inactive)
C=CC(=O)N1CCOCC1	-6.37% (inactive)
COc1ccc(N=[N+]([O-])c2ccc(OC)cc2)cc1	0.745% (inactive)
CC12CCC(CC1=O)C2(C)C (stereo not given)	1.41% (inactive)
CC1(C)SC(C)(C)SC(C)(C)S1	7.52% (inactive)
CN(C)CCn1nnnc1SCC1=C(C(=O)O)N2C(=O)[C@@H](NC(=O)Cc3csc(N)n3)[C@H]2SC1	3.18% [at 35.3 µM] (inactive)
NS(=O)(=O)c1cc2c(cc1C(F)(F)F)NC(Cc1ccccc1)NS2(=O)=O (stereo not given)	2.35% [at 35.3 µM] (inactive)
NC(CS)C(=O)O (stereo not given)	5.31% [at 35.3 µM] (inactive)
CCCCOCC(C)OCC(C)O (stereo not given)	-0.116% (inactive)
CC(C)c1cccc(C(C)C)c1N	1.04% (inactive)
O=C(O)c1ccccc1-c1ccc(C(F)(F)F)cc1	4.49% [at 35.3 µM] (inactive)
C=C(C)C(=O)OCCC(C)OC(=O)C(=C)C (stereo not given)	-0.853% (inactive)

SMILES	activity change, negative = cytotoxic
C=C[Si](OC)(OC)OC	-2.42% (inactive)
C[C@H](O)C(=O)Nc1c(I)c(C(=O)NC(CO)CO)c(I)c(C(=O)NC(CO)CO)c1I	0.106% [at 35.3 µM] (inactive)
N#CCN(CC#N)CCN(CC#N)CC#N	1.62% (inactive)
CC(=O)OC(C)(C)C	2.9% (inactive)
NC1CCN(c2cccc(Cl)n2)CC1	3.78% [at 35.3 µM] (inactive)
Nc1ccc2cc(S(=O)(=O)O)ccc2c1	2.27% (inactive)
Nc1nc(F)nc2c1ncn2[C@@H]1O[C@H](CO)[C@@H](O)[C@@H]1O	0.75% [at 35.3 µM] (inactive)
CCCCc1ccc(N)cc1	-1.53% (inactive)
CC(C)=CCC/C(C)=C/C(=O)O	4.85% (inactive)
COCc1ccc(COC)cc1	3.02% (inactive)
CCO[Si](C)(OCC)OCC	1.14% (inactive)
CCCCCCC(CCCCCCCCCCC(=O)OCC(COC(C)=O)OC(C)=O)OC(C)=O (stereo not given)	-1.43% [at 35.3 µM] (inactive)
CCCCCCOC(=O)c1ccccc1O	-1.99% (inactive)
Nc1nc2c(ncn2CCC(CO)CO)c(=O)[nH]1	2.08% [at 35.3 µM] (inactive)
O=C1CC2(CCCC2)CC(=O)N1	2.53% [at 35.3 µM] (inactive)
CCCC(C)CO (stereo not given)	-2.92% (inactive)
OC1OC[C@@H](O)[C@H](O)[C@H]1O (stereo not given in full)	0.336% (inactive)
COC(C(=O)O)c1ccccc1 (stereo not given)	0.145% (inactive)
Oc1cc(O)c2c(c1)O[C@H](c1ccc(O)c(O)c1)[C@H](O)C2	-2.22% [at 35.3 µM] (inactive)
O=C(O)/C=C/c1ccc(Cn2ccnc2)cc1	2.27% [at 35.3 µM] (inactive)
